The AC50 is the concentration at which the activity in the assay is half-maximal.

SMILES strings stand for the structures. Records with an inconclusive call do not appear. Activity calls are given as the source filed them. The calls were made as follows, unless noted: active = hit-call score of the fitted dose curve at least 0.9, where 1 is the maximum; inconclusive = response in the unintended direction; inactive = score below 0.9.

Our source for the outcome and AC50 values is PubChem BioAssay (EPA / NIEHS).

The nature of experiment [1]: CCTE_Mundy_HCI_iCellGluta_NOG_NeuronCount: CCTE's Neurite Outgrowth Assay in iCellGluta cells for Neuron Count, Mundy Lab (AID 2284340).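 Also: cells fixed about 48 h after compound addition.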 In short, it runs like this:
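Neuron count read by automated high-content imaging of Hoechst 33342 and betaIII-tubulin/Alexa Fluor-488 labelling in human iPSC glutamatergic neurons. Activity fitted relative to DMSO.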

Experiment [2] in a line: TAMU_PeakParms_SingleDonor1434_Asystole: Texas A&M University (TAMU) 1.5-hr Human Induced Pluripotent Stem Cell (iPSC)-derived Cardiomyocytes Calcium (Ca+2) Flux Assay for Cardiotoxicity: Asystole (quiescence of beating) (AID 2284328). As to the method:
TAMU_PeakParms is a cell-based, multiplexed-readout assay that uses iPSC-derived cardiomyocytes with measurements taken at 1.5 hours after chemical dosing in a microplate: 384-well plate.TAMU_PeakParms_SingleDonor1434_Chronotopy is a phenotype derived from the peak.freq.avg parameter and uses an EC95 as its POD (95% decrease in beat rate, compared to controls). Peak.Freq.Avg measures the average peak frequency, in beats per second, using Fluorescence intensity as a functional reporter from Calcium (Ca+2) flux assay technology. There is no preprocessing performed on the data used to model this phenotype.Data from the assay component TAMU_PeakParms_SingleDonor1434_Asystole was analyzed into 1 assay endpoint. This assay endpoint, TAMU_PeakParms_SingleDonor1434_Asystole, was analyzed in the positive analysis fitting direction relative to DMSO as the negative control and baseline of activity. Using a type of functional reporter, loss-of-signal activity can be used to understand changes in the cardiac function. To generalize the intended target to other relatable targets, this assay endpoint is annotated to the cardiomyocyte function intended target family, where the subfamily is cessation of beating.
Each test compound from the chemical master plates was transferred into new tissue culture-treated 384-well microplates using acoustic dispensing (Labcyte Echo 550, Beckman Coulter, Indianapolis, IN) in amounts that would result in 5x concentrations (1, 5, 50, 500 uM) in the working plate in a final volume of 50 uL. Chemicals were randomly divided into 16 separate 384-well plates for screening such that the outer-most wells were left empty (308 wells were used on each plate). Fifteen of the plates contained unique test chemicals (n = 65 chemicals, 4 concentrations, one replicate each), positive controls (n = 10 chemicals, one concentration, 3 replicates each), vehicle (0.5% DMSO, n = 12), and media-only (n = 6) wells. Plate 16 contained test chemicals (n = 54 chemicals, 4 concentrations, one replicate each), inter-plate replicates (n = 11 chemicals with replicates, 4 concentrations, one replicate each), and the same design of positive controls and vehicle- and media-only wells as other plates. These plates were stored at -80C until the day of the assay. On assay day, the 5x concentrated chemical working plate was prepared by adding 50 uL cardiomyocyte maintenance medium containing 2.5% v/v DMSO to each well of the microplates. Then, 12.5 uL of 5x concentrated test chemical solution was added to the test plate to yield final concentrations of 0.2, 1, 10, and 100 uM in 0.5% v/v DMSO using the liquid handling robotics of the FLIPR Tetra. […]

Experiment [3] is described as follows: VALA_TUBHUV_Antagonist_TubuleLength: VALA Sciences human Umbilical Vein Endothelial Tubule Formation (TUBHUV) Antagonism Assay (AID 2284325). On the procedure: VALA_TUBHUV_Antagonist is a cell-based, multiplexed assay that uses human umbilical vein endothelial cells (HUVEC). Measurements were taken 72 hours after chemical dosing in a 96-well plate.VALA_TUBHUV_Antagonist_TubuleLength is the one of two assay components measured from the VALA_TUBHUV_Antagonist assay. It is designed to make measurements of tubulogenesis, a form of morphology reporter, as detected with fluorescence intensity signals by HCS Fluorescent Imaging technology. This VALA_TUBHUV_Antagonist assay was designed to detect chemical suppression of tubulogenesis, i.e. antagonism.Data from the assay component VALA_TUBHUV_Antagonist_TubuleLength was analyzed at the endpoint, VALA_TUBHUV_Antagonist_TubuleLength, in the positive analysis fitting direction relative to DMSO as the negative control and baseline of activity. Using a type of morphology reporter, loss-of-signal activity can be used to understand developmental effects. To generalize the intended target to other relatable targets, this assay endpoint is annotated to the neurodevelopment intended target family, where the subfamily is tubulogenesis.
This HUVEC-HDF assay was designed to detect chemical suppression of tubulogenesis, i.e. antagonism. […]

Experiment [4] can be described thus: VALA_MIGHUV1_ScratchOnly_WoundArea: VALA Sciences human Umbilical Vein Endothelial Cell Migration (MIGHUV) Assay, Area of Scratch Wound Inhibited Recovery (AID 2284336). In short, it runs like this:
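Wound area remaining after 24 h recovery imaged by Hoechst nuclear fluorescence in scratched HUVEC cultures, chemicals added within 30 min of scratching across a 6-point series. Gain of signal fitted against 0.1% DMSO; cytochalasin D positive control.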

Experiment [5] is described as follows: VALA_TUBHUV_Agonist_TubuleLength: VALA Sciences human Umbilical Vein Endothelial Tubule Formation (TUBHUV) Agonism Assay (AID 2284337). In short, it runs like this: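 Tubule length quantified by CD31 immunofluorescence imaging after fixation. HUVEC-HDF co-cultures (1:3) pre-grown 3 days with 10 ng/ml VEGF, then dosed 3 days in VEGF medium; 0.1 % DMSO vehicle baseline.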

The nature of experiment [6]: VALA_TUBIPS_Agonist_CellCount: Viability Assessment in the VALA Sciences human iPS-derived Endothelial Tubule Formation (TUBIPS) Agonism Assay (AID 2284338).
A short description of experiment [7]: VALA_TUBIPS_Antagonist_CellCount: Viability Assessment in the VALA Sciences human iPS-derived Endothelial Tubule Formation (TUBIPS) Antagonism Assay (AID 2284335).
The test system of experiment [8] is Brachyury (BRA) Protein Expression, Deisenroth Lab, TBXT (gene 6862). Nature of the experiment: CCTE_Deisenroth_DEVTOX-GLR_legacy_Bra: (Legacy) CCTE's DevTox GLR-Endo Assay Evaluation of Brachyury (BRA) Protein Expression, Deisenroth Lab (AID 2284329; active = hit-call score of the fitted dose curve at least 0.9, where 1 is the maximum; inactive = score below 0.9). The procedure, abridged:
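Percent Bra-positive cells, scored by high-content imaging against a threshold of 5x BMAD over the undifferentiated control median, with the 0.2% DMSO median subtracted. RUES2-GLR cultures were dosed twice at 24 h intervals across a 48 h differentiation, at 1 nM–200 uM in ten steps, with n=4 replicates.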

The nature of experiment [9]: CCTE_Deisenroth_DEVTOX-GLR_legacy_CellCount: (Legacy) Viability Assessment in CCTE's DevTox GLR-Endo Assay, Deisenroth Lab (AID 2284331; active = hit-call score of the fitted dose curve at least 0.9, where 1 is the maximum; inactive = score below 0.9). The following applies: actives raise or lower the signal. On the procedure:
CCTE_Deisenroth_DEVTOX-GLR_legacy assay is a cell-based, multiplex-readout assay that uses RUES2-GLR, a human pluripotent cell line, with measurements taken at 48 hours after chemical dosing in a 384-well microplateCCTE_Deisenroth_DEVTOX-GLR_legacy_CellCount is one of 4 assay components calculated from the CCTE_Deisenroth_DEVTOX-GLR_legacy assay that measures an increase in cell count. It is designed to make measurements of nuclei count, a form of cell viability, as detected with optical fluorescence microscopy by Perkin Elmer Harmony nuclei detection algorithm. The assay endpoints were analyzed with bidirectional fitting relative to 0.2% DMSO control in the DEVTOX-GLR assay.Data from the assay component CCTE_Deisenroth_DEVTOX-GLR_legacy_CellCount was analyzed into 1 assay endpoint. This assay endpoint, CCTE_Deisenroth_DEVTOX-GLR_legacy_CellCount, was analyzed with bidirectional fitting relative to DMSO as the negative control and baseline activity. Using nuclei counting, gain or loss-of-signal activity can be used to understand changes in cell viability. Furthermore, this assay endpoint can be referred to as a primary readout, because this assay has produced multiple assay endpoints where this one serves as a measure of cytotoxicity. […]

Experiment [10] has as its system SRY-box transcription factor 17 (SOX17) Protein Expression, Deisenroth Lab, SOX17 (gene 64321). Nature of the experiment: CCTE_Deisenroth_DEVTOX-GLR_legacy_Sox17: (Legacy) CCTE's DevTox GLR-Endo Assay Evaluation of SRY-box transcription factor 17 (SOX17) Protein Expression, Deisenroth Lab (AID 2284341; active = hit-call score of the fitted dose curve at least 0.9, where 1 is the maximum; inactive = score below 0.9). The note with it: actives raise or lower the signal. In short, it runs like this:
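Endoderm-differentiation readout in RUES2-GLR human pluripotent cells at 48 h, concentrations spanning 1 nM - 200 uM. Sox17-positive cells divided by total cell count; gain or loss relative to DMSO solvent control, n=4 experimental replicates.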

As for `COP(N)(=O)SC` (stereo unspecified), in experiment [1], the outcome was inactive. Still for that read-out and setting: the entry for `C=CC1(C)OC(=O)N(c2cc(Cl)cc(Cl)c2)C1=O` (stereo unspecified) is “inactive”. On to `CCCCOC(=O)c1ccccc1C(=O)OCCCC`, for which the result in experiment [1] was inactive.

Regarding `CO/C=C(/C(=O)OC)c1ccccc1Oc1cc(Oc2ccccc2C#N)ncn1`, in experiment [1], the AC50 is 66 µM (active). Take `Oc1ccccc1-c1ccccc1`: the result in experiment [2] was inactive. On to `N#Cc1nn(-c2c(Cl)cc(C(F)(F)F)cc2Cl)c(N)c1S(=O)C(F)(F)F` (stereo unspecified), for which the call in experiment [3], in [4], in experiment [5], in [6] and in experiment [1] was inactive.

On to `CN(C)C(=S)SSC(=S)N(C)C`, for which, in experiment [1], the half-maximal activity concentration (AC50) was 0.0675 µM (active). For `CCOc1cc(Oc2ccc(C(F)(F)F)cc2Cl)ccc1[N+](=O)[O-]`, the AC50 in experiment [1] is 50 µM (active). On the same count and under the same terms, with `COP(=S)(OC)Oc1nc(Cl)c(Cl)cc1Cl` the figure was 23.1 µM (active); with `COC(=O)N(OC)c1ccccc1COc1ccn(-c2ccc(Cl)cc2)n1`, 12.7 µM (active). In the case of `CNC(=O)ON=CC(C)(C)SC`, the result in experiment [2] was inactive. For the compound `Cc1ccc(-c2c(Cl)nc(C#N)n2S(=O)(=O)N(C)C)cc1`, the half-maximal activity concentration (AC50) in experiment [1] is 50 µM (active). Turning to `CCOC(=O)CC(SP(=S)(OC)OC)C(=O)OCC` (stereo unspecified), in [1], the result was inactive. As for `CCCCNC(=O)OCC#CI`, in [2], the result was inactive. For the compound `C=CCC1=C(C)C(OC(=O)C2C(C=C(C)C)C2(C)C)CC1=O` (stereo unspecified), in experiment [1], the result was inactive.

As for `CCCCNC(=O)n1c(NC(=O)OC)nc2ccccc21`, the compound was classed as inactive in experiment [1].

On to `C=CCC1=C(C)[C@@H](OC(=O)[C@@H]2[C@@H](C=C(C)C)C2(C)C)CC1=O`, for which, in experiment [1], the compound was called inactive. For the compound `CC(C)(C)c1ccc(CSc2cnn(C(C)(C)C)c(=O)c2Cl)cc1`, the result in experiment [3] and in [7] was inactive. Further, the AC50 in experiment [5] was 7.59 µM (active); in experiment [6], 50 µM (active); in experiment [1] it was 6.79 µM (active). Take `CCCCC(CC)COC(=O)c1ccccc1C(=O)OCC(CC)CCCC` (stereo unspecified): the outcome in experiment [2] was inactive. For the same compound, the concentration at half-maximal activity (AC50) in experiment [1] is 18.8 µM (active). Turning to `COC(=O)c1ccccc1C(=O)OC`, the result in experiment [8], in [9] and in experiment [10] was inactive.
